Test results: PubChem BioAssay AID1159580 (chemical genetic matrix, 2015)
Several values for one entry are separate records, joined by “and”; a condition that tells them apart may be missing. Identical values can stand only once. The campaign covered roughly 5,500 compounds. About 2,000 (36%) were called active. Roughly 18% stayed inconclusive and do not appear here. No stated cut-off is given here; in the data, active means normalized growth mostly below about 0.91 (no sharp cut-off); inconclusive means no clear call, values can overlap the other calls; inactive means mostly above about 0.92. The list shows a part of the results.

Test: chemical genetic growth profiling, strain panel (AID 1159580);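 further: tested at 20 µM; growth read once vehicle control cultures reached saturation at 30 °C; 1 = growth at the plate median or of vehicle wells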
Conditions: growth OD

Measured: normalized growth

O=C1OC(=O)C2C3CCC(O3)C12 (stereo not given)
inactive: S. cerevisiae deletion strains, locus YKL009W, strain mrt4, stronger effect = lower value 0.895 | S. cerevisiae deletion strains, locus YKL068W, stronger effect = lower value 1 | S. cerevisiae deletion strains, locus YKL085W, strain MDH1 (second series), stronger effect = lower value 1.01 | S. cerevisiae deletion strains, locus YKL085W, strain MDH1, stronger effect = lower value 1.01 | S. cerevisiae deletion strains, locus YKL160W, strain elf1, stronger effect = lower value 1.04 | S. cerevisiae deletion strains, locus YKL190W, strain CNB1, stronger effect = lower value 0.991 | S. cerevisiae deletion strains, locus YKR001C, strain vps1, stronger effect = lower value 0.95 | S. cerevisiae deletion strains, locus YKR026C, strain gcn3, stronger effect = lower value 1 | S. cerevisiae deletion strains, locus YKR091W, strain srl3, stronger effect = lower value 1.01 | S. cerevisiae deletion strains, locus YLL001W, strain dnm1, stronger effect = lower value 0.995 | S. cerevisiae deletion strains, locus YLL026W, stronger effect = lower value 1 | S. cerevisiae deletion strains, locus YLL041C, strain sdh2, stronger effect = lower value 1.02 | S. cerevisiae deletion strains, locus YLR027C, strain aat2, stronger effect = lower value 0.994 | S. cerevisiae deletion strains, locus YLR039C, strain RIC1, stronger effect = lower value 1.06 | S. cerevisiae deletion strains, locus YLR058C, strain SHM2, stronger effect = lower value 1.01 | S. cerevisiae deletion strains, locus YLR102C, strain apc9, stronger effect = lower value 0.972 | S. cerevisiae deletion strains, locus YLR221C, strain rsa3, stronger effect = lower value 0.983 | S. cerevisiae deletion strains, locus YLR258W, strain gsy2, stronger effect = lower value 1.02 | S. cerevisiae deletion strains, locus YLR262C, strain YPT6 (second series), stronger effect = lower value 1.06 | S. cerevisiae deletion strains, locus YLR262C, strain YPT6, stronger effect = lower value 1.06 | S. cerevisiae deletion strains, locus YLR268W, strain sec22, stronger effect = lower value 0.979 | S. cerevisiae deletion strains, locus YLR320W, strain mms22, stronger effect = lower value 1 | S. cerevisiae deletion strains, locus YLR330W, strain CHS5, stronger effect = lower value 1 | S. cerevisiae deletion strains, locus YLR342W, strain FKS1 (second series), stronger effect = lower value 1.02 | S. cerevisiae deletion strains, locus YLR342W, strain FKS1, stronger effect = lower value 1.03 | S. cerevisiae deletion strains, locus YLR357W, strain rsc2, stronger effect = lower value 1.01 | S. cerevisiae deletion strains, locus YLR370C, strain arc18, stronger effect = lower value 0.999 | S. cerevisiae deletion strains, locus YLR371W, strain rom2, stronger effect = lower value 0.959 | S. cerevisiae deletion strains, locus YLR384C, strain iki3, stronger effect = lower value 1.01 | S. cerevisiae deletion strains, locus YLR418C, strain cdc73, stronger effect = lower value 0.928 | S. cerevisiae deletion strains, locus YML016C, strain PPZ1, stronger effect = lower value 1.01 | S. cerevisiae deletion strains, locus YML032C, strain rad52, stronger effect = lower value 0.968 | S. cerevisiae deletion strains, locus YML120C, strain ndi1, stronger effect = lower value 0.998 | S. cerevisiae deletion strains, locus YML124C, strain tub3, stronger effect = lower value 0.986 | S. cerevisiae deletion strains, locus YMR058W, strain fet3, stronger effect = lower value 1 | S. cerevisiae deletion strains, locus YMR078C, strain ctf18, stronger effect = lower value 0.963 | S. cerevisiae deletion strains, locus YMR125W, strain sto1, stronger effect = lower value 1.01 | S. cerevisiae deletion strains, locus YMR129W, stronger effect = lower value 1 | S. cerevisiae deletion strains, locus YMR205C, strain PFK2, stronger effect = lower value 1.03 | S. cerevisiae deletion strains, locus YMR223W, strain ubp8, stronger effect = lower value 0.989 | S. cerevisiae deletion strains, locus YMR231W, strain pep5, stronger effect = lower value 0.988 | S. cerevisiae deletion strains, locus YMR263W, strain SAP30, stronger effect = lower value 1.03 | S. cerevisiae deletion strains, locus YMR307W, strain GAS1, stronger effect = lower value 1.02 | S. cerevisiae deletion strains, locus YNL067W, strain RPL9B, stronger effect = lower value 1.01 | S. cerevisiae deletion strains, locus YNL071W, strain lat1, stronger effect = lower value 1 | S. cerevisiae deletion strains, locus YNL128W, strain TEP1, stronger effect = lower value 1.01 | S. cerevisiae deletion strains, locus YNL153C, strain GIM3, stronger effect = lower value 1.01 | S. cerevisiae deletion strains, locus YNL175C, strain NOP13, stronger effect = lower value 1.02 | S. cerevisiae deletion strains, locus YNL183C, strain NPR1, stronger effect = lower value 0.887 | S. cerevisiae deletion strains, locus YNL197C, strain WHI3, stronger effect = lower value 1.01 | S. cerevisiae deletion strains, locus YNL209W, strain ssb2, stronger effect = lower value 0.994 | S. cerevisiae deletion strains, locus YNL224C, strain SQS1, stronger effect = lower value 1.01 | S. cerevisiae deletion strains, locus YNL233W, strain BNI4, stronger effect = lower value 1.02 | S. cerevisiae deletion strains, locus YNL248C, strain rpa49, stronger effect = lower value 1.05 | S. cerevisiae deletion strains, locus YNL250W, strain rad50, stronger effect = lower value 0.93 | S. cerevisiae deletion strains, locus YNL271C, strain bni1, stronger effect = lower value 0.967 | S. cerevisiae deletion strains, locus YNL307C, strain MCK1, stronger effect = lower value 0.977 | S. cerevisiae deletion strains, locus YNL322C, strain KRE1 (second series), stronger effect = lower value 1.01 | S. cerevisiae deletion strains, locus YNL322C, strain KRE1, stronger effect = lower value 1.02 | S. cerevisiae deletion strains, locus YNR049C, strain mso1, stronger effect = lower value 1.01 | S. cerevisiae deletion strains, locus YNR052C, strain pop2, stronger effect = lower value 0.983 | S. cerevisiae deletion strains, locus YOL006C, strain TOP1, stronger effect = lower value 1.03 | S. cerevisiae deletion strains, locus YOL012C, strain htz1 0.735 | S. cerevisiae deletion strains, locus YOL147C, strain pex11, stronger effect = lower value 0.973 | S. cerevisiae deletion strains, locus YOR001W, strain rrp6, stronger effect = lower value 0.964 | S. cerevisiae deletion strains, locus YOR061W, strain CKA2, stronger effect = lower value 1.01 | S. cerevisiae deletion strains, locus YOR069W, strain VPS5, stronger effect = lower value 1.02 | S. cerevisiae deletion strains, locus YOR070C, strain gyp1, stronger effect = lower value 1.02 | S. cerevisiae deletion strains, locus YOR080W, strain dia2, stronger effect = lower value 1.01 | S. cerevisiae deletion strains, locus YOR083W, strain WHI5 (second series), stronger effect = lower value 1.01 | S. cerevisiae deletion strains, locus YOR083W, strain WHI5, stronger effect = lower value 1.04 | S. cerevisiae deletion strains, locus YOR106W, strain vam3, stronger effect = lower value 1.05 | S. cerevisiae deletion strains, locus YOR136W, strain idh2, stronger effect = lower value 0.964 | S. cerevisiae deletion strains, locus YOR144C, strain elg1, stronger effect = lower value 0.982 | S. cerevisiae deletion strains, locus YOR184W, strain ser1, stronger effect = lower value 0.979 | S. cerevisiae deletion strains, locus YOR231W, strain MKK1, stronger effect = lower value 0.89 | S. cerevisiae deletion strains, locus YOR265W, strain rbl2, stronger effect = lower value 1.01 | S. cerevisiae deletion strains, locus YOR270C, strain vph1, stronger effect = lower value 1.03 | S. cerevisiae deletion strains, locus YOR290C, strain snf2, stronger effect = lower value 1.05 | S. cerevisiae deletion strains, locus YOR316C, strain cot1, stronger effect = lower value 0.979 | S. cerevisiae deletion strains, locus YPL051W, strain arl3, stronger effect = lower value 1.03 | S. cerevisiae deletion strains, locus YPL055C, strain LGE1, stronger effect = lower value 0.959 and 1.03 | S. cerevisiae deletion strains, locus YPL078C, strain atp4, stronger effect = lower value 1.06 | S. cerevisiae deletion strains, locus YPL106C, strain sse1, stronger effect = lower value 1.04 | S. cerevisiae deletion strains, locus YPL240C, strain hsp82, stronger effect = lower value 1 | S. cerevisiae deletion strains, locus YPL241C, strain CIN2, stronger effect = lower value 1.01 | S. cerevisiae deletion strains, locus YPL256C, strain CLN2, stronger effect = lower value 0.926 | S. cerevisiae deletion strains, locus YPR119W, strain clb2, stronger effect = lower value 0.968 | S. cerevisiae deletion strains, locus YPR141C, strain kar3, stronger effect = lower value 0.957 | S. cerevisiae deletion strains, locus YPR163C, strain tif3, stronger effect = lower value 0.96 | S. cerevisiae deletion strains, locus YPR167C, strain met16, stronger effect = lower value 0.977 | S. cerevisiae deletion strains, strain wtn01, stronger effect = lower value 0.983 | S. cerevisiae strains, strain wild type, stronger effect = lower value 1.01
active: S. cerevisiae deletion strains, locus YLR113W, strain HOG1, stronger effect = lower value 0.843 | S. cerevisiae deletion strains, locus YNL298W, strain CLA4, stronger effect = lower value 0.901
